Results reported in PubChem BioAssay (Tox21).
Records with an inconclusive call do not appear. Where a call stands in place of a potency, no number is given. The source made the active and inactive calls. Unless noted, calls follow the shape of the dose curve; as a rule, active = well fitted curve in the direction sought with a large enough effect in the repeat runs; inconclusive = weak or mixed curves; inactive = no such curve, though single readings can be large; an effect the other way counts as inactive or inconclusive.

What was measured:
[1] = qHTS assay to identify small molecule antagonists of the glucocorticoid receptor (GR) signaling pathway - cell viability counter screen (AID 720693); also: nearly all actives have a fitted effect of over 55% in size
[2] = qHTS assay for identifying genotoxic compounds that show differential cytotoxicity against isogenic chicken DT40 cell lines with known DNA damage response pathways - wild type cell line (AID 743012); also: nearly all actives have a fitted effect of over 60% in size; also: potency is read from the fitted curve at half-maximal effect
How it was run: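 CellTiter-Glo luminescence readout of viability in wild type DT40 cells after 40 h compound exposure at 37 C/5% CO2; 300 cells/well; reagent incubated 30 min at room temperature before reading.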

[3] = qHTS assay for identifying genotoxic compounds that show differential cytotoxicity against isogenic chicken DT40 cell lines with known DNA damage response pathways - Rev3 mutant cell line (AID 743014); also: nearly all actives have a fitted effect of over 55% in size; also: potency is read from the fitted curve at half-maximal effect
[4] = qHTS assay for identifying genotoxic compounds that show differential cytotoxicity against isogenic chicken DT40 cell lines with known DNA damage response pathways - Rad54/Ku70 mutant cell line (AID 743015); also: nearly all actives have a fitted effect of over 60% in size; also: potency is read from the fitted curve at half-maximal effect
[5] = qHTS assay to identify small molecule antagonists of the androgen receptor (AR) signaling pathway - cell viability counter screen (AID 743033; also: nearly all actives have a fitted effect of over 45% in size)
[6] = qHTS assay to identify small molecule antagonists of the androgen receptor (AR) signaling pathway using the MDA cell line - cell viability counter screen (AID 743041; also: nearly all actives have a fitted effect of over 45% in size)
How it was run: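 In this qHTS counter assay, fluorescence intensity after CellTiter-Fluor addition indicated viability of MDA-kb2 AR-luc cells given compounds and R1881 for 16 h at 37C.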

[7] = qHTS assay to identify small molecule antagonists of the thyroid receptor (TR) signaling pathway - cell viability counter screen (AID 743064); also: nearly all actives have a fitted effect of over 50% in size; also: potency is read from the fitted curve at half-maximal effect
How it was run: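 CellTiter-Fluor readout, 30 min at 37 °C/5% CO2, following 23.5 h incubation of GH3.TRE-Luc cells with test compound and 1 nM T3 (final).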

[8] = biological target: Androgen receptor (Homo sapiens) (UniProt P10275); assay: qHTS assay to identify small molecule antagonists of the androgen receptor (AR) signaling pathway (AID 743035; active = well fitted inhibition curve with a large enough effect in the signal ratio in the repeat runs, not every such curve was filed as active; the % refers to the signal ratio; also: potency is read from the fitted curve at half-maximal effect)
How it was run: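 AR-bla HEK293 reporter cells; 4 h settle at 37C/5% CO2; compound + R1881 agonist, 16 h at 37C; LiveBLAzer B/G FRET substrate 2 h RT; fluorescence intensity read. qHTS format.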

[9] = biological target: Androgen receptor (Homo sapiens) (UniProt P10275); assay: qHTS assay to identify small molecule agonists of the androgen receptor (AR) signaling pathway using the MDA cell line (AID 743040; also: nearly all actives have a fitted effect of over 20% in size)
How it was run: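 Cell-based luciferase reporter: MDA-kb2, MMTV promoter (AR + GR response elements). 16 h compound exposure at 37C; ONE-Glo, 30 min RT, luminescence.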

[10] = biological target: Androgen receptor (Homo sapiens) (UniProt P10275); assay: qHTS assay to identify small molecule antagonists of the androgen receptor (AR) signaling pathway using the MDA cell line (AID 743042; also: nearly all actives have a fitted effect of over 55% in size)
How it was run: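 MDA-kb2 cells (human breast carcinoma, stably carrying an MMTV-luciferase reporter responsive to AR and GR) were plated at 3,000 cells/well and preincubated 5 hr at 37C, then given compound plus R1881 agonist for 16 h. ONE-Glo luminescence was read.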

Chain of Androgen receptor (Homo sapiens) (P10275 whole entry, looked up): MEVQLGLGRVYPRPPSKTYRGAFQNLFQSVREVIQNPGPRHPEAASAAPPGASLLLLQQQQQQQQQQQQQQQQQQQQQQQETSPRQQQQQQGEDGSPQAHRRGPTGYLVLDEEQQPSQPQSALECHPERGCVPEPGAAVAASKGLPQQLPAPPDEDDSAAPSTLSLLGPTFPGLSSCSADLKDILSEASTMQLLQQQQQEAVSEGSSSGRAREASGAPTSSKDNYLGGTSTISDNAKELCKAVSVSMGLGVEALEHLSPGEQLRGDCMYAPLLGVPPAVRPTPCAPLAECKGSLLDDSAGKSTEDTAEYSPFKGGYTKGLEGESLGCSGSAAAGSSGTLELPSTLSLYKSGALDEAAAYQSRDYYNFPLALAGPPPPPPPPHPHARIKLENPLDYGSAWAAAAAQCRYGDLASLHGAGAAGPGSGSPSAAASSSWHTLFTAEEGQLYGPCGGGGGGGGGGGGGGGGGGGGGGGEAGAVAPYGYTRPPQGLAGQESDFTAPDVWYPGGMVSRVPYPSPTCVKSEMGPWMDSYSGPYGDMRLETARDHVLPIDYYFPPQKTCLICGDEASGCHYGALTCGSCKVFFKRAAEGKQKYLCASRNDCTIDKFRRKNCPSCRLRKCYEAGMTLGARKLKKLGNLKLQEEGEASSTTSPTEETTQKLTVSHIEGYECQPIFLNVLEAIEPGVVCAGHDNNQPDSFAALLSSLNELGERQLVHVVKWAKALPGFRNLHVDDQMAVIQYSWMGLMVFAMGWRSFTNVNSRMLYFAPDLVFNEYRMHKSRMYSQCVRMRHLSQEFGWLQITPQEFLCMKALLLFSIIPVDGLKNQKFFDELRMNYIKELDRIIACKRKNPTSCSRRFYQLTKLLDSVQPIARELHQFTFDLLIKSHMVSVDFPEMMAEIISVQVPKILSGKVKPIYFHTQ

Structure (SMILES) | Potency [1] | Potency [2] | Potency [3] | Potency [4] | outcome [5] | outcome [6] | Potency [7] | Potency [8] | outcome [9] | outcome [10]
CCC(=O)c1ccc(O)cc1 | inactive | inactive | inactive | inactive | inactive | inactive | inactive | – | – | –
Cc1c(C(C)C)c(=O)n(-c2ccccc2)n1C | inactive | inactive | inactive | inactive | inactive | inactive | inactive | – | – | –
F[Si-2](F)(F)(F)(F)F | inactive | inactive | inactive | inactive | inactive | inactive | inactive | – | – | –
COc1cc2c3cc1Oc1cc(ccc1O)C[C@@H]1c4c(cc(OC)c(O)c4Oc4ccc(cc4)C[C@@H]3N(C)CC2)CC[N+]1(C)C | inactive | inactive | inactive | inactive | inactive | inactive | inactive | – | – | –
CO[Si](CCCCl)(OC)OC | inactive | inactive | inactive | inactive | inactive | inactive | inactive | – | – | –
COc1ccc(N=Nc2cc(C)c(N=Nc3ccc(S(=O)(=O)O)cc3)cc2OC)cc1 | inactive | inactive | inactive | inactive | inactive | inactive | inactive | – | – | –
CCCCC(CC)COC(=O)c1ccccc1 (centres undefined) | inactive | inactive | inactive | inactive | inactive | inactive | inactive | – | – | –
CCCCCCCCCOCC1CO1 (centres undefined) | inactive | inactive | inactive | inactive | inactive | inactive | inactive | – | – | –
CC(=O)c1ccc2c(c1)CCCC2 | inactive | inactive | inactive | inactive | inactive | inactive | inactive | – | – | –
O=C1NC2NC(=O)NC2N1 (centres undefined) | inactive | inactive | inactive | inactive | inactive | inactive | inactive | – | – | –
Cc1cccc(Nc2ccncc2S(=O)(=O)NC(=O)NC(C)C)c1 | inactive | inactive | inactive | inactive | inactive | inactive | inactive | – | – | –
C=CCOc1c(Br)cc(C(C)(C)c2cc(Br)c(OCC=C)c(Br)c2)cc1Br | inactive | inactive | inactive | inactive | inactive | inactive | inactive | – | – | –
CC(C)CCCC(C)CC=O (centres undefined) | inactive | inactive | inactive | inactive | inactive | inactive | inactive | – | – | –
CC(=O)OC(C)(C)Cc1ccccc1 | inactive | inactive | inactive | – | inactive | inactive | inactive | – | – | –
BrC/C=C/CBr | inactive | inactive | inactive | inactive | inactive | inactive | inactive | – | – | –
NCCc1ccn[nH]1 | inactive | inactive | inactive | inactive | – | inactive | – | inactive | inactive | inactive
CCCCC(=O)N(C)C | inactive | inactive | inactive | inactive | – | inactive | inactive | – | – | –
Cc1cccc(C(=O)O)c1[N+](=O)[O-] | inactive | inactive | inactive | inactive | inactive | inactive | inactive | – | – | –
O=C(O)Cc1cccc(-c2cc(CCCCCCc3ccc(O[C@H]4O[C@H](CO)[C@@H](O)[C@H](O)[C@@H]4O)c(-c4cccc(CC(=O)O)c4)c3)ccc2O[C@H]2O[C@H](CO)[C@@H](O)[C@H](O)[C@@H]2O)c1 | inactive | inactive | inactive | inactive | – | inactive | – | – | – | –
CCCCCCCCCCCCCCCCI | inactive | inactive | inactive | inactive | – | inactive | inactive | inactive | inactive | inactive
CCC(O)C(C)(C)C (centres undefined) | inactive | inactive | inactive | inactive | inactive | inactive | inactive | – | – | –

Structure (SMILES) | Potency [1] | Potency [2] | Potency [3] | Potency [4] | outcome [5] | outcome [6] | Potency [7] | Potency [8] | outcome [9] | outcome [10]
O=S(=O)(O)CCO | inactive | inactive | inactive | inactive | – | inactive | inactive | – | – | –
Cc1ccccc1C | inactive | inactive | inactive | inactive | – | inactive | – | – | – | –
C=C[C@@H](C)CCC=C(C)C | inactive | inactive | inactive | inactive | inactive | inactive | inactive | – | – | –
Cc1nc([N+](=O)[O-])cn1-c1ccc([N+](=O)[O-])cc1 | inactive | inactive | inactive | inactive | – | inactive | inactive | – | – | –
C[C@H](CCC(=O)NCC(=O)O)[C@H]1CC[C@H]2[C@@H]3[C@H](O)C[C@@H]4C[C@H](O)CC[C@]4(C)[C@H]3C[C@H](O)[C@]12C | inactive | inactive | inactive | inactive | – | inactive | – | – | – | –
CN[C@@H]1[C@H](O)[C@H](NC)[C@H]2O[C@@]3(O)C(=O)C[C@@H](C)O[C@H]3O[C@@H]2[C@H]1O | inactive | inactive | inactive | inactive | – | inactive | inactive | inactive | inactive | inactive
CCC1Nc2cc(Cl)c(S(N)(=O)=O)cc2S(=O)(=O)N1 (centres undefined) | inactive | inactive | inactive | inactive | – | inactive | inactive | – | – | –
CCCCC(C)C(=O)O (centres undefined) | inactive | inactive | inactive | inactive | – | inactive | inactive | – | – | –
Cc1ccccc1N1CCN(CCc2nnc3n2CCCC3)CC1 | inactive | inactive | inactive | inactive | inactive | – | inactive | – | – | –
NC(=O)NC(=O)Cc1ccccc1 | inactive | inactive | inactive | inactive | – | inactive | inactive | – | – | –
C=CC(C)(O)CC/C=C(\C)CC (centres undefined) | inactive | inactive | inactive | inactive | – | inactive | inactive | – | – | –
C1=CCC(c2ccccc2)CC1 (centres undefined) | inactive | 61.1 µM (active) | 30.6 µM (active) | 54.5 µM (active) | – | inactive | – | – | – | –
CCCCCCCC/C=C\CCCCCCCC(=O)OC[C@@H](O)[C@H]1OC[C@H](O)[C@H]1O | inactive | inactive | inactive | inactive | – | inactive | inactive | – | – | –
O=C(O)c1ccccc1C(=O)Nc1ccc(S(=O)(=O)Nc2nccs2)cc1 | inactive | inactive | inactive | inactive | – | inactive | – | inactive | inactive | inactive
CC(C)COC(=O)CC(C(=O)OCC(C)C)S(=O)(=O)O (centres undefined) | inactive | inactive | inactive | inactive | – | inactive | inactive | – | – | –
Nc1cc(S(=O)(=O)O)ccc1S(=O)(=O)O | inactive | inactive | inactive | inactive | – | inactive | inactive | – | – | –
C=CCOc1cc(Cl)ccc1C(=O)NCCN(CC)CC | inactive | 15 µM (active) | 29.8 µM (active) | – | inactive | inactive | – | – | – | –
COC(=O)CCC(=O)O | inactive | inactive | inactive | inactive | – | inactive | inactive | – | – | –
C[N+](C)(C)CC(O)CCl (centres undefined) | inactive | inactive | inactive | inactive | – | inactive | inactive | – | – | –
CNCc1ccccc1 | inactive | inactive | inactive | inactive | inactive | inactive | inactive | – | – | –
Nc1c(NC/C=C\COc2cc(CN3CCCCC3)ccn2)c(=O)c1=O | inactive | inactive | inactive | inactive | – | inactive | 23.7 µM (active) | – | – | –

Structure (SMILES) | Potency [1] | Potency [2] | Potency [3] | Potency [4] | outcome [5] | outcome [6] | Potency [7] | Potency [8] | outcome [9] | outcome [10]
O=C(O)C(=O)Nc1cccc(-c2nn[nH]n2)c1 | inactive | inactive | inactive | inactive | – | inactive | inactive | – | – | –
COC(OC)C(C)c1ccccc1 (centres undefined) | inactive | inactive | inactive | inactive | – | inactive | inactive | inactive | inactive | inactive
O=[Si]=O | inactive | inactive | inactive | inactive | – | inactive | inactive | – | – | –
CCCCCCCCCCCCC | inactive | inactive | inactive | inactive | – | inactive | inactive | – | – | –
CC(CC(=O)O)CC(C)(C)C (centres undefined) | inactive | inactive | inactive | inactive | – | inactive | inactive | – | – | –
Cn1c(=O)c2c(ncn2CC2OCCO2)n(C)c1=O | inactive | inactive | inactive | inactive | – | inactive | inactive | inactive | inactive | inactive
CCC(C)(C)C1CCC(=O)CC1 | inactive | inactive | – | inactive | inactive | inactive | inactive | inactive | inactive | inactive
COc1ccc(NS(=O)(=O)c2ccc(N)cc2)nn1 | inactive | inactive | – | inactive | inactive | inactive | inactive | – | – | –
Cc1nc(C)nc(N2C[C@@H](C)N(c3ccnc([C@@H](C)O)n3)[C@@H](C)C2)n1 | inactive | inactive | – | – | – | inactive | inactive | – | – | –
O=C(O)c1ccccc1C(=O)OCc1ccccc1 | inactive | – | inactive | inactive | inactive | inactive | inactive | – | inactive | inactive
COc1cc(C=O)ccc1OC(=O)C(C)C | inactive | inactive | inactive | – | inactive | inactive | inactive | – | – | –
CN(C1CCCCC1)S(=O)(=O)c1ccccc1N | inactive | 30.6 µM (active) | – | 54.5 µM (active) | – | inactive | inactive | – | – | –
Nc1ccc(S(=O)(=O)Nc2ccccn2)cc1 | inactive | – | inactive | inactive | inactive | inactive | – | inactive | inactive | inactive
CCCCC/C=C/CC(=O)OC | inactive | inactive | – | – | inactive | inactive | – | – | – | –
CCCOC(=O)CCCCC(=O)OCCC | inactive | inactive | – | inactive | inactive | inactive | inactive | – | – | –
CC(C)CCCCCCOC(=O)C1CCCCC1C(=O)OCCCCCCC(C)C (centres undefined) | inactive | inactive | – | inactive | inactive | inactive | inactive | – | – | –
CC(C)COC(=O)CCCCC(=O)OCC(C)C | inactive | inactive | – | inactive | inactive | inactive | inactive | – | – | –
CNC(=O)C(c1ccccc1)c1ccccc1 | inactive | 61.1 µM (active) | – | – | inactive | inactive | inactive | – | – | –
O=C(CN1CCN(Cc2ccc3c(c2)OCO3)CC1)N1c2ccccc2Sc2ccccc21 | inactive | 13.3 µM (active) | – | 26.6 µM (active) | – | inactive | 29.8 µM (active) | 26.8 µM (active) | inactive | inactive
O=c1cc(O)c(Cl)c[nH]1 | inactive | inactive | – | inactive | – | inactive | inactive | – | – | –
COc1cc([N+](=O)[O-])ccc1N | inactive | inactive | – | inactive | inactive | – | – | – | inactive | inactive
